Assay [1] in a line: qHTS assay to identify small molecule agonists of the constitutive androstane receptor (CAR) signaling pathway - cell viability counter screen (AID 1224836). Further: nearly all actives have a fitted effect of over 45% in size. Further: potency means the concentration at half of the fitted maximal effect. In short, it runs like this: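 Fluorescence from CellTiter-Fluor indicates live cells after 23 h exposure. The human hepatoma line expresses hCAR and a CYP2B6-2.2kb reporter. Incubation medium contains 0.75 uM PK11195 (final).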
(qHTS replaces the single test concentration by a dilution series.)

Assay [2] is described as follows: qHTS assay to identify small molecule antagonists of the estrogen related receptor signaling pathway with the pleiotropic PPARgamma coactivator (PGC) from Tox21 10K library - cell viability counter screen (AID 1224840; active means well fitted cell-killing curve with a large enough effect in the repeat runs, not every such curve was filed as active; further: nearly all actives have a fitted effect of over 40% in size; further: potency means the concentration at half of the fitted maximal effect). In short, it runs like this:
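Here the PGC/ERR cells serve as a cytotoxicity control: they are exposed to compounds for 17.5 hours at 37 C, and live-cell signal is quantified using CellTiter-Fluor fluorescence.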

Assay [3] concerns the target Thyrotropin receptor (Homo sapiens) (UniProt P16473). In words: qHTS assay to identify small molecule agonists of the thyroid stimulating hormone receptor (TSHR) signaling pathway (AID 1224843; calls by dose curve; further: nearly all actives have a fitted effect of over 45% in size; further: potency means the concentration at half of the fitted maximal effect). Summed up: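 Cell line HEK293 with TSHR; density 800/well. Exposure 30 min RT. Readout HTRF cAMP (cAMP-d2/anti-cAMP-cryptate), 1 h RT before reading.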
Assay [4] is described as follows: qHTS assay to identify small molecule agonists of the hypoxia (HIF-1) signaling pathway - cell viability counter screen (AID 1224844; calls by dose curve; further: nearly all actives have a fitted effect of over 50% in size; further: potency means the concentration at half of the fitted maximal effect). Summed up:
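Multiplexed with the HRE beta-lactamase assay, this viability read used CellTiter-Glo luminescence (30 min, RT) on HRE-bla ME-180 cells treated 17 hrs with compounds in 0.5% dialyzed FBS medium.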

Assay [5] in a line: qHTS assay to identify small molecule agonists of H2AX (AID 1224845; active means well fitted activation curve with a large enough effect in the signal ratio in the repeat runs, not every such curve was filed as active; the % refers to the signal ratio; further: potency means the concentration at half of the fitted maximal effect). Summed up: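 Wild-type CHO-K1 cells plated overnight, then exposed 3 hr at 37C to compounds at 15 concentrations (0.76% DMSO). Lysed, then HTRF anti-pH2AX(S139)-cryptate/anti-H2AX-d2 detection after 24 hr at room temperature; emissions 665 and 620 nm.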
Assay [6] can be described thus: qHTS assay to identify small molecule agonists of the hypoxia (HIF-1) signaling pathway (AID 1224846; active means well fitted activation curve with a large enough effect in the signal ratio in the repeat runs, not every such curve was filed as active; the % refers to the signal ratio). In short, it runs like this: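 Hypoxia-pathway activation was scored as increased beta-lactamase from an HRE-controlled reporter in ME-180 cells; plated at 2,000 cells per well with 0.5% dialyzed FBS, they were exposed 17 hrs to compounds and then given CCF4-AM.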

Assay [7] in a line: qHTS assay to identify small molecule agonists of H2AX - cell viability counter screen (AID 1224847; calls by dose curve; further: nearly all actives have a fitted effect of over 30% in size; further: potency means the concentration at half of the fitted maximal effect). Summed up:
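Viability of CHO-K1 (wild type) cells after 3 hr compound exposure was measured by CellTiter-Glo luminescence.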

Assay [8] is described as follows: qHTS assay to identify small molecule antagonists of the estrogen related receptor (ERR) signaling pathway from Tox21 library (AID 1224848). Further: nearly all actives have a fitted effect of over 50% in size. Further: potency means the concentration at half of the fitted maximal effect. Summed up: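 Screening used an ERR reporter line supplied by NTP, exposed for 18 h at 37 C to library compounds delivered in DMSO. Signal was luciferase luminescence developed with ONE-Glo at room temperature for 30 min.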

Assay [9] in a line: qHTS assay to identify small molecule agonists of the estrogen related receptor (ERR) signaling pathway from Tox21 library (AID 1224849; calls by dose curve; further: nearly all actives have a fitted effect of over 15% in size). The conditions noted are these: ERR reporter cell line, ONE-Glo luciferase, 18 h; at 92.4 µM (top of the series) unless noted. Summed up: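 Six hours post-seeding at 37 C/5% CO2, ERR cells receive DMSO-solubilised compounds; after 18 h at 37 C, ONE-Glo reagent is applied and luminescence recorded.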

A short description of assay [10]: qHTS RealTime-Glo MT Cell Viability Assay in HepG2 cells - 24 hour (AID 1224867). Further: nearly all actives have a fitted effect of over 50% in size. Further: potency means the concentration at half of the fitted maximal effect. In short, it runs like this: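 HepG2 suspension premixed with RealTime-Glo reagents is plated at 600 cells per well and left 5 h at 37 C/5% CO2. Compounds in DMSO then go in, and bioluminescence reflecting viable cell number is recorded over 40 h.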
Assay [11] in a line: A CellTox Green Cytotoxicity Assay to monitor cytotoxicity in HEK293 cells - 0 hour (AID 1224869). Further: nearly all actives have a fitted effect of over 50% in size. In short, it runs like this: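 Seeding of HEK293 cells together with cytotoxicity dye preceded a 5 h incubation at 37 C/5% CO2. Test compounds in DMSO were then added and fluorescence monitored across 40 h.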
Assay [12] in a line: qHTS RealTime-Glo MT Cell Viability Assay in HepG2 cells - 40 hour (AID 1224870). Further: nearly all actives have a fitted effect of over 50% in size. Further: potency means the concentration at half of the fitted maximal effect. Summed up:
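HepG2 cells mixed with RealTime-Glo MT reagents (NanoLuc plus cell-permeant prosubstrate) were seeded at 600 cells/well, incubated 5 h at 37 C/5% CO2, then pinned with compounds in DMSO; nonlytic luminescence tracked viability during 40 h treatment.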

Assay [13] deals with Nuclear receptor subfamily 1 group I member 3 (Homo sapiens) (UniProt Q14994). In words: qHTS assay to identify small molecule antagonists of the constitutive androstane receptor (CAR) signaling pathway (AID 1224838).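 Further: HepG2 cells stably expressing hCAR with CYP2B6 luciferase reporter stimulated by CITCO; nearly all actives have a fitted effect of over 40% in size.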 Further: potency means the concentration at half of the fitted maximal effect. Summed up:
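Reporter luminescence was quantified after 24 h exposure of hCAR/CYP2B6-2.2kb double-stable HepG2 cells to compounds at 15 concentrations in the presence of 50 nM CITCO final.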

For assay [14] the target is unchanged. In words: qHTS assay to identify small molecule agonists of the constitutive androstane receptor (CAR) signaling pathway (AID 1224839). Further: nearly all actives have a fitted effect of over 15% in size. Further: potency means the concentration at half of the fitted maximal effect. In short, it runs like this: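 Stable hCAR/CYP2B6-2.2kb HepG2 line in DMEM with 10% FBS; compounds (15 concentrations) and 0.75 uM PK11195 final, 24 h at 37 C/5% CO2, then ONE-Glo luminescence after 30 min.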
Assay [15] is described as follows: qHTS assay to identify small molecule antagonists of the constitutive androstane receptor (CAR) signaling pathway - cell viability counter screen (AID 1224837). Further: nearly all actives have a fitted effect of over 45% in size. Further: potency means the concentration at half of the fitted maximal effect. Summed up: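 Using CellTiter-Fluor, viability is scored in HepG2 cells stably carrying hCAR and a 2.2kb CYP2B6 reporter after 23 hr compound exposure across 15 concentrations, with CITCO present at 50 nM.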

A short description of assay [16]: qHTS assay to identify small molecule antagonists of the estrogen related receptor signaling pathway with the pleiotropic PPARgamma coactivator (PGC) from Tox21 10K library (AID 1224841; call rule not given here; further: potency means the concentration at half of the fitted maximal effect). In short, it runs like this:
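Each well held 2,000 PGC/ERR cells, pre-incubated six hours (37 C, 5% CO2). Test substances in DMSO were added by pin tool and left for 18 h at 37 C before luciferase detection by One-Glo.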

A short description of assay [17]: qHTS assay to identify small molecule agonists of the estrogen related receptor signaling pathway with the pleiotropic PPARgamma coactivator (PGC) from Tox21 10K library (AID 1224842). Further: nearly all actives have a fitted effect of over 15% in size. Further: potency means the concentration at half of the fitted maximal effect. In short, it runs like this:
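PGC/ERR reporter cells (NTP line) were seeded 2,000 per well, rested 6 h at 37 C/5% CO2, then pin-dosed with compounds in DMSO for 18 h at 37 C; luciferase read by One-Glo luminescence after 30 min at room temperature.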

The target of assay [18] is Luciferin 4-monooxygenase (Photinus pyralis) (UniProt P08659). In words: qHTS assay to identify small molecule inhibitors of firefly luciferase (AID 1224835). Further: nearly all actives have a fitted effect of over 25% in size. Further: potency means the concentration at half of the fitted maximal effect. In short, it runs like this: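 Quantitative HTS format; KM concentrations of both substrates. Purified P. pyralis FLuc activity quantified from luminescence images.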
Assay [19] in a line: qHTS RealTime-Glo MT Cell Viability Assay in HEK293 cells - 32 hour (AID 1224868). Further: nearly all actives have a fitted effect of over 50% in size. Further: potency means the concentration at half of the fitted maximal effect. Summed up:
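Reads taken at 0, 8, 16, 24, 32 and 40 h from the same wells. HEK293 cells (600/well) carried RealTime-Glo reagents from seeding, with compound added after a 5 h settle at 37 C.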

Values joined by “and” are separate entries in the source; they are usually repeats but may differ in a detail not shown here. Identical values can stand only once. Unmarked numbers belong to inactive results. Records with an inconclusive call do not appear. Active and inactive are the calls of the source. Unless noted, the call rests on the fitted dose curve; in most records, active means well fitted curve in the direction sought with a large enough effect in the repeat runs; inconclusive means weak or mixed curves; inactive means no such curve, though single readings can be large; an effect the other way counts as inactive or inconclusive.
On the % scale 0 is the no-effect control and ±100 the full control effect.

Sequence of Thyrotropin receptor (Homo sapiens) (P16473 whole entry, looked up): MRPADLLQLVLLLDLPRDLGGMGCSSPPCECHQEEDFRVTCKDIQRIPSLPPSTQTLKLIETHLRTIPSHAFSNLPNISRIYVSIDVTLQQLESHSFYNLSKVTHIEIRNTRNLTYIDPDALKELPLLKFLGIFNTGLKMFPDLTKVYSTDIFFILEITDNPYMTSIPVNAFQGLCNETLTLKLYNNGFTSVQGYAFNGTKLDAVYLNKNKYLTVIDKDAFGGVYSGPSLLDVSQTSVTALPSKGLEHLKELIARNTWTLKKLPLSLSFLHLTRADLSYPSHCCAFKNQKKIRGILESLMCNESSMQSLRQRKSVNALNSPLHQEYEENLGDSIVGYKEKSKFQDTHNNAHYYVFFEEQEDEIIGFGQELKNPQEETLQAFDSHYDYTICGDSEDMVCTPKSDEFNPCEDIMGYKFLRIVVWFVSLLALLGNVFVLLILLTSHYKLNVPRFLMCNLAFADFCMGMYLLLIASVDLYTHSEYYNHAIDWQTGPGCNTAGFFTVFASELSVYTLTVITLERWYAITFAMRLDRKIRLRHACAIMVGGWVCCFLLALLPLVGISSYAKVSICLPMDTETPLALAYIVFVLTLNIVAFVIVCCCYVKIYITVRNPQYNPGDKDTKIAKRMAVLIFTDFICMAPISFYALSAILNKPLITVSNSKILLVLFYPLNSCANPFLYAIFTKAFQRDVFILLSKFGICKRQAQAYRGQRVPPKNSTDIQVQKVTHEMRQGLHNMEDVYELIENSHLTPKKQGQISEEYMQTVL
Sequence of Nuclear receptor subfamily 1 group I member 3 (Homo sapiens) (Q14994 whole entry, looked up): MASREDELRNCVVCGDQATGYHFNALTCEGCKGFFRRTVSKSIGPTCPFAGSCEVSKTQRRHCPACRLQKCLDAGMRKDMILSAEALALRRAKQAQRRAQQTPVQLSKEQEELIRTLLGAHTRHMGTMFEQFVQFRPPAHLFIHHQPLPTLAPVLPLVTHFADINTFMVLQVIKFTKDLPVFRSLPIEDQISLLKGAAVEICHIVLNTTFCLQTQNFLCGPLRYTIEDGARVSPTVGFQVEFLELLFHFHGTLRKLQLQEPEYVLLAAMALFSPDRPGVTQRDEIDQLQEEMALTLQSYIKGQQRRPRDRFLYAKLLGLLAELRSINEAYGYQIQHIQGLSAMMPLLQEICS
Sequence of Luciferin 4-monooxygenase (Photinus pyralis) (P08659 whole entry, looked up): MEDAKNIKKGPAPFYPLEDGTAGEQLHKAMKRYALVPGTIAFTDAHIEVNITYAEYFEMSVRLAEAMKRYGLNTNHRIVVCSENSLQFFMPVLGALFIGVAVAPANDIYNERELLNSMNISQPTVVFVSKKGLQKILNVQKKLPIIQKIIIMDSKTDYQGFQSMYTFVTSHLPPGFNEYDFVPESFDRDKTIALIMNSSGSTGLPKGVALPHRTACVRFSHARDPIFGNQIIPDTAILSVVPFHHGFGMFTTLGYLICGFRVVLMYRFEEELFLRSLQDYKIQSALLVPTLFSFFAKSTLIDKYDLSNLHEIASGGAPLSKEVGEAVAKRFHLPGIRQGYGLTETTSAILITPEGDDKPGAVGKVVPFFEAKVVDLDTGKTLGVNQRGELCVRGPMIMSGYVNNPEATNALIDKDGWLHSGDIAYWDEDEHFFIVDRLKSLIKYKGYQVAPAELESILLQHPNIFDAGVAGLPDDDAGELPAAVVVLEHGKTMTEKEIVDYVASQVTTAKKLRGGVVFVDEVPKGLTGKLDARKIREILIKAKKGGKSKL

For the compound `Nc1ccc(Cl)cc1C(=O)c1ccccc1`, the Potency entry in assay [1], in assay [2], in assay [3], in [4], in [5] and in assay [8] was “inactive” each time. Further, the Potency result in [10], in assay [11] and in assay [12] was “inactive” throughout. Further, the result in [6] was inactive. The Potency in assay [7] is 101 µM (active). Moreover, the activity change, positive = activation in assay [9] is 3.06%.

As for `Oc1c(Br)c(Br)c(Br)c(Br)c1Br`, the Potency result in [13], in assay [14], in [10], in assay [11] and in assay [12] was “inactive” throughout. Moreover, the Potency was 43.9 µM (active) in assay [4] and 80.5 µM (active) in assay [7].

For `O=C1c2ccccc2C(=O)C1C(=O)C(c1ccccc1)c1ccc(Cl)cc1` (configuration not stated), the Potency result in [15], in [13], in assay [17], in [3], in assay [7] and in [10] was “inactive” each time. The Potency result in [11] and in assay [12] was “inactive” throughout. Besides, the Potency in assay [16] is 6.11 µM (active); in assay [4] it was 9.77 µM (active); in assay [8], 9.69 µM (active). The activity change, positive = activation in assay [9] was -59.3%.

With `C=CCC1=C(C)C(OC(=O)C2C(C=C(C)C)C2(C)C)CC1=O` (configuration not stated), the Potency result in assay [18], in [15], in assay [13], in [17] and in assay [11] was “inactive” in each case. For the same compound, the Potency in [14] was 16.3 µM (active); in assay [16], 20.5 µM (active); in [7], 60.1 µM (active); in assay [8], 20.5 µM (active); in [19], 26 µM (active). Moreover, the activity change, positive = activation in [9] is -28.6%.

Regarding `COc1cccc2c1C(=O)c1c(O)c3c(c(O)c1C2=O)C[C@@](O)(C(=O)CO)CC3OC1CC(N2CCOC(OC)C2)C(O)C(C)O1` (some centres not stated), the Potency in [1] was 0.119 µM (active); in [15] it was 0.106 µM (active); in [13], 29.8 nM (active); in assay [16], 0.266 µM (active); in assay [10], 1.9 µM (active); in [12], 0.0338 µM (active). Besides, the Potency entry in assay [14], in [2], in assay [17], in [3], in assay [7] and in assay [8] was “inactive” each time. For the same compound, in [11], the Potency result was “inactive”. The activity change, positive = activation in assay [9] is -10.4% [at 42.5 µM].

Consider `Nc1ccc(Cc2ccc(N)c(Cl)c2)cc1Cl`, for which the Potency result in assay [13], in assay [17], in assay [3], in assay [10], in [11] and in assay [12] was “inactive” throughout. Also, the Potency was 16.7 µM (active) in assay [14], 13.2 µM (active) in assay [16], 26.4 µM (active) in assay [8] and 26.6 µM (active) in assay [19].

For `O=C(O)C1C2CCC(O2)C1C(=O)O` (configuration not stated), the Potency result in assay [18], in assay [14], in assay [2], in assay [16], in assay [3] and in assay [4] was “inactive” in each case. Further, the Potency result in assay [7], in assay [8], in assay [10], in assay [11] and in assay [12] was “inactive” in each case. Besides, the Potency was 49.2 µM (active) and 44.5 µM (active) in assay [13]; 55.1 µM (active) and 19.9 µM (active) in assay [17]; 102 µM (active) in [5]. Also, in [9], the activity change, positive = activation was 4.71%.

On to `COP(=O)(OC)SCn1c(=O)oc2cc(Cl)cnc21`, for which the Potency entry in assay [18], in [14], in [2], in assay [17], in assay [5] and in assay [10] was “inactive” in each case. Also, the Potency is 30.6 µM (active) in [1], 24.3 µM (active) in assay [3] and 49 µM (active) in assay [4]. In assay [6], the result was inactive. Also, the activity change, positive = activation in [9] was -27.7%.

Consider `O=[N+]([O-])c1c2ccccc2cc2ccccc12`, for which the Potency in assay [18] was 31.3 µM (active); in assay [14] it was 21.4 µM (active). Besides, the Potency entry in assay [13], in assay [2], in assay [16], in [3], in assay [8] and in assay [10] was “inactive” each time. Besides, the Potency result in [19] and in assay [11] was “inactive” each time.

With `N#Cc1c(-c2ccc(Cl)cc2)[nH]c(C(F)(F)F)c1Br`, the Potency in assay [15] is 1.22 µM (active); in [13] it was 969 nM (active); in assay [2], 1.54 µM (active); in [16], 0.486 µM (active); in assay [7] it was 2.84 µM (active); in assay [8], 0.344 µM (active). Also, the Potency in assay [19] is 1.55 µM (active). The Potency result in assay [14], in assay [17], in assay [3], in [4], in assay [5] and in assay [10] was “inactive” in each case. Also, the activity change, positive = activation in assay [9] is -60.7%.

For the compound `CC[C@H]1C[C@@H]2C[C@H]3c4[nH]c5ccc(OC)cc5c4CCN(C2)[C@@H]13`, the Potency result in assay [18], in [1], in assay [13], in assay [14], in assay [7] and in assay [11] was “inactive” each time. For the same compound, the Potency in assay [16] is 53.5 µM (active); in assay [8], 30.1 µM (active). In addition, the activity change, positive = activation in [9] was -44.1%.

Regarding `CC(C)N1C(=O)N(c2ccccc2)CSC1=NC(C)(C)C`, the Potency result in assay [18], in assay [15], in assay [13], in [17], in assay [3] and in assay [10] was “inactive” throughout. Moreover, the Potency result in assay [11] and in assay [12] was “inactive” throughout. In addition, the Potency was 24.3 µM (active) in assay [14], 34.4 µM (active) in assay [8] and 21.9 µM (active) in assay [19]. Further, in assay [9], the activity change, positive = activation was -49.9%.

Values taken from PubChem BioAssay (Tox21).
